APEX1 inh: qHTS Assay for Inhibitors of the Human Apurinic/apyrimidinic Endonuclease 1 (APE1); DNA repair nuclease/redox regulator APEX1 (Homo sapiens), P27695; recombinant APE1, TAMRA/BHQ-2 abasic DNA cleavage fluorescence; Potency, µM (series often up to 65.8 µM), for inactives: at the top dose activity change, negative = inhibition, actives largely listed as inhibitors; actives 0.35% (n = 350,000);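 further: potency means the concentration at half of the fitted maximal effect; plate controls were vehicle for no effect and reference inhibitor for full effect; nearly all actives have a fitted effect of over 55% in size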
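Readout is kinetic fluorescence (ex 525, em 598 nm) from cleavage of 50 nM TAMRA/BHQ-2 THF abasic duplex by 0.75 nM APE1, compound added 15 min beforehand at RT.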
PI5P4K alpha inh: qHTS for Inhibitors of phosphatidylinositol 5-phosphate 4-kinase (PI5P4K) | actives 1.2% (n = 330,000) | AID 652105, 2013 | PI5P4Kalpha enzyme, ADP-Glo luminescence, 60 min; hits give low values | max response, % | Phosphatidylinositol 5-phosphate 4-kinase type-2 alpha (Homo sapiens), P48426; active means max response of -50% or lower; inconclusive means between -30% and -50%; inactive means -30% or higher; further: value at the top dose of about 77 µM
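Quantitative HTS of the MLSMR library against PI5P4Kalpha with substrate. ATP added last at 5 microM final; room temperature, 60 minutes. Remaining ATP depleted, ADP converted and read as luminescence.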
BLM helicase inh: qHTS Assay for Inhibitors of Bloom's syndrome helicase (BLM). RecQ-like DNA helicase BLM (Homo sapiens), P54132. recombinant BLM DNA unwinding, fluorescence dequenching. Potency, µM (series often up to 56.1 µM), inactives show at the highest dose activity change, negative = inhibition, most hits filed as inhibitors. actives 0.2% (n = 350,000). AID 2528, 2010;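 further: potency means the concentration at half of the fitted maximal effect; plate controls were vehicle for no effect and no enzyme for full effect; nearly all actives have a fitted effect of over 35% in size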
GCN5L2 inh: qHTS Assay for Inhibitors of GCN5L2; actives 0.21% (n = 390,000); GCN5L2 HAT assay, ThioGlo1 CoA-SH fluorescence; AID 504327, 2011; Histone acetyltransferase KAT2A (Homo sapiens), Q92830; Potency, µM (titrated, usually from 58.9 µM), without a hit: at the highest dose activity change, negative = inhibition, hits mostly inhibitors; further: potency means the concentration at half of the fitted maximal effect
Target sequence (Q92830 whole entry, looked up): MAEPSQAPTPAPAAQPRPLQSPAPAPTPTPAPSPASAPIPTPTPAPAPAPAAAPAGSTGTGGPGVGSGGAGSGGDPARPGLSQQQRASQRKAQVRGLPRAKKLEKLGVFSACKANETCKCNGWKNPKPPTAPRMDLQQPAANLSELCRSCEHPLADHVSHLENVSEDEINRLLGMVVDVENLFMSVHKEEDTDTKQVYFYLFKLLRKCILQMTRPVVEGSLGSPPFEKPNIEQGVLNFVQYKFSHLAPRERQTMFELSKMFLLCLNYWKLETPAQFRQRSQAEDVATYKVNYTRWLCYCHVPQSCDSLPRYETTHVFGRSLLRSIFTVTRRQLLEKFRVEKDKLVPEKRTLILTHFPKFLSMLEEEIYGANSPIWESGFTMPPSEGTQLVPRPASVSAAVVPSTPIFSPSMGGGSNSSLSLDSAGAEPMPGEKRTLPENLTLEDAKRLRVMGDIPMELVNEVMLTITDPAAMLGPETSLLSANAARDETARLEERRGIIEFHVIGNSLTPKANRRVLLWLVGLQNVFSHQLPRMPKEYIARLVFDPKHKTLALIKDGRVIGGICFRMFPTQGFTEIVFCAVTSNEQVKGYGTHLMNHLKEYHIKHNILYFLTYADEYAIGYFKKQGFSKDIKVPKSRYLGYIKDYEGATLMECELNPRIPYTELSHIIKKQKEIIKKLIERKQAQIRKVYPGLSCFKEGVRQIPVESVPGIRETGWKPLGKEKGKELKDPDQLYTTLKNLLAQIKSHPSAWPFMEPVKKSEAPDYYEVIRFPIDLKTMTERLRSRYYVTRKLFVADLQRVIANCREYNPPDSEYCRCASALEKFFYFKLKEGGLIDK
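qHTS, 1536-well. 20nM enzyme, pH 7.5 HEPES/EDTA/Tween-20 buffer; 15 min compound preinc., RT. Start: 75uM H3(1-25), 70uM AcCoA, 50uM ThioGlo1. Read Ex340/Em540 at t=0 (autofluorescence flag) and t=20 min.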
FEN1 inhibitor: qHTS Assay for the Inhibitors of Human Flap endonuclease 1 (FEN1); Potency, µM (doses to about 114 µM), inactives show at the top dose activity change, negative = inhibition, hits mostly inhibitors; P39748; Recombinant FEN1 flap cleavage, fluorescence, 15 min; actives 0.35% (n = 390,000); AID 588795, 2011; further: potency means the concentration at half of the fitted maximal effect; nearly all actives have a fitted effect of over 65% in size
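FEN1 at 10 nM, compound pretreatment for 15 min (room temperature), 50 nM final substrate to initiate; endpoint reads at 0 and 15 min; DMSO-only plates used as vehicle background.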
RECQ1 helicase: qHTS Assay for Inhibitors of RecQ-Like Dna Helicase 1 (RECQ1). ATP-dependent DNA helicase Q1 (Homo sapiens), P46063. RECQ1 DNA unwinding, red fluorescence kinetic read. Potency, µM (series often up to 57.3 µM), inactives show at the top dose activity, negative = inhibition, hits mostly inhibitors. actives 0.54% (n = 240,000). AID 2549, 2010;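 further: potency means the concentration at half of the fitted maximal effect; plate controls were vehicle for no effect and no enzyme for full effect; nearly all actives have a fitted effect of over 30% in size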
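50 nM RECQ1T1 preincubated 15 min with compound in Tris pH 8.0 buffer with MgCl2, DTT, Tween-20 and 2.5 ug/ml poly(dI-dC); started with 200 nM TAMRA/BHQ-2 forked duplex and 2 mM ATP. Unwinding read as fluorescence (525/598 nm), two reads 2 h apart.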
An asterisk follows results filed as active; [ ] = dose if it differs, or a comment. In the library only some 1.5% were active in any assay of this set; here they are far more common. Unless noted, the call rests on the fitted dose curve; in most records, active means well fitted curve in the direction sought with a large enough effect; inconclusive means small, poorly fitted or top-dose-only effect, or another doubt; inactive means no such curve, though single readings can be large; an effect the other way counts as inactive or inconclusive. Unless noted, on the % scale 0 is the no-effect control and ±100 the full control effect.

What do the screens show for `O=C(Cc1cccs1)OCC(=O)c1ccco1`?
APEX1 inh: 28.2µM*; PI5P4K alpha inh: inconclusive; BLM helicase inh: -0.1%; GCN5L2 inh: -4.9%; FEN1 inhibitor: -30.0%; RECQ1 helicase: -21.4%

Results for CC(=O)N[C@H]1CSSC[C@@H](C(=O)N2CCC[C@H]2C(=O)N2CCC[C@H]2C(=O)N[C@@H](CCCCN)C(=O)N[C@@H](CC(=O)O)C(N)=O)NC(=O)CNC(=O)[C@H](Cc2c[nH]c3ccccc23)NC(=O)[C@H](CCCNC(=N)N)NC(=O)[C@@H](Cc2ccc(Cl)c(Cl)c2)NC(=O)[C@H](Cc2cnc[nH]2)NC(=O)[C@H](CCC(=O)O)NC1=O ?
APEX1 inh: 14.6%; BLM helicase inh: -6.5%; GCN5L2 inh: 8.1%; RECQ1 helicase: 17.0%

How did O=C1NN(c2ccc(F)c(Cl)c2)C(=O)/C1=C\c1cccc(OC(=O)c2cccs2)c1 do in these assays?
APEX1 inh: -2.0%; PI5P4K alpha inh: -82.3*; BLM helicase inh: -13.9%; GCN5L2 inh: -22.9%; FEN1 inhibitor: -15.9%; RECQ1 helicase: inactive

Results for C#CCOCCOCCOCCNc1nc(N2CCN(C(=O)CCCCCCCCCCNC(=O)[C@H]([C@@H](C)CC)n3cc(CCCCN=C(N)N)nn3)CC2)nc(N2CCN(C(=O)CCCCCCCCCCNC(=O)[C@@H]([C@H](C)O)n3cc(C)nn3)CC2)n1 ?
APEX1 inh: inconclusive; PI5P4K alpha inh: -84.0*; GCN5L2 inh: -15.9%; FEN1 inhibitor: 25.1µM*

What do the screens show for `CCCc1nn2c(N)c(/C=C3\C=Nc4ccccc43)c(=O)nc2s1`?
APEX1 inh: 13.5%; PI5P4K alpha inh: -21.5; BLM helicase inh: -5.1%; GCN5L2 inh: -6.4%; FEN1 inhibitor: -13.7%; RECQ1 helicase: 1.8%

How did CCCSS/C(CCO)=C(/C)N(C=O)Cc1cnc(C)nc1N do in these assays?
BLM helicase inh: -0.2%; GCN5L2 inh: -0.4%

How did O=C(COC(=O)c1ccc(Br)o1)Nc1ncc([N+](=O)[O-])s1 do in these assays?
APEX1 inh: 6.5%; PI5P4K alpha inh: -53.2*; GCN5L2 inh: inconclusive; FEN1 inhibitor: inconclusive

What do the screens show for `CC(C(=O)c1ccccc1)[n+]1cccc(Cl)c1` (stereo not drawn)?
FEN1 inhibitor: -11.4%

What do the screens show for `COc1ccc(C(=O)NCC(c2ccc(N(C)C)cc2)N2CCc3ccccc32)cc1` (stereo not drawn)?
BLM helicase inh: -5.1%; GCN5L2 inh: -2.7%; FEN1 inhibitor: -7.0%

What do the screens show for `CS(=O)(=O)c1ccc(-c2csc(N3CCC(C(N)=O)CC3)n2)cc1`?
APEX1 inh: -0.9%

How did COc1ccc(Cn2nnnc2CN(Cc2cc3cc(C)ccc3[nH]c2=O)C2CCCC2)cc1 do in these assays?
APEX1 inh: 16.8%; BLM helicase inh: -1.2%; GCN5L2 inh: -12.4%; FEN1 inhibitor: -16.3%; RECQ1 helicase: -7.9%

Results for COc1cc(C2C(C#N)=C(N)Oc3n[nH]c(-c4cccnc4)c32)cc(Br)c1O (stereo not drawn) ?
APEX1 inh: 2.3%; PI5P4K alpha inh: -63.5*; BLM helicase inh: -0.1%; GCN5L2 inh: -5.7%; FEN1 inhibitor: -6.0%; RECQ1 helicase: inactive

Results for CCCOC(=O)N1CCN(/[N+]([O-])=N/Oc2ccc([N+](=O)[O-])cc2[N+](=O)[O-])CC1 ?
APEX1 inh: -2.6%; BLM helicase inh: 6.5%; FEN1 inhibitor: -12.6%; RECQ1 helicase: inactive

Results for Cc1ccc(C2C(C(=O)c3cc4ccccc4o3)=C(O)C(=O)N2c2cc(C)on2)cc1 (stereo not drawn) ?
APEX1 inh: -10.6%; PI5P4K alpha inh: -52.1*; BLM helicase inh: -13.6%; GCN5L2 inh: -24.9%; FEN1 inhibitor: 0.2%

How did O=C1CSC(=S)N1/N=C/c1cc(Br)c(O)c(Br)c1 do in these assays?
APEX1 inh: -19.3%; PI5P4K alpha inh: -105.5*; BLM helicase inh: -3.5%; GCN5L2 inh: -26.6%; FEN1 inhibitor: 22.4µM*

How did S=c1[nH]nc(Nc2ccccc2Cl)s1 do in these assays?
APEX1 inh: -6.7%; PI5P4K alpha inh: -77.7*; BLM helicase inh: -4.9%; GCN5L2 inh: 25.1µM*; FEN1 inhibitor: -2.1%; RECQ1 helicase: 1.7%

Results for Cc1ccc(-n2ncc(-c3n[nH]c(=S)o3)c2N)cc1C ?
PI5P4K alpha inh: -75.5*

Results for CN(C)/C=C1\C(=O)ON=C1c1ccccc1 ?
APEX1 inh: -4.7%; PI5P4K alpha inh: -1.5; BLM helicase inh: 1.7%; GCN5L2 inh: -3.7%; FEN1 inhibitor: -4.7%; RECQ1 helicase: -4.6%

How did COc1ccc(OC)c(-c2c3c([nH]c(=S)c2C#N)CCCC3)c1 do in these assays?
APEX1 inh: -3.4%; PI5P4K alpha inh: -58.2*; BLM helicase inh: -1.6%; GCN5L2 inh: -8.9%; FEN1 inhibitor: 5.1%; RECQ1 helicase: inactive

How did COc1cc(/C=C2\C(=O)N(c3ccc(NC(C)=O)cc3)N=C2c2ccccc2)ccc1O do in these assays?
APEX1 inh: inconclusive; PI5P4K alpha inh: -10.7; BLM helicase inh: -0.4%; GCN5L2 inh: 7.2%; FEN1 inhibitor: -28.2%; RECQ1 helicase: 30.4%

What do the screens show for `Nc1ccc(/C=C/c2nccc3ccccc23)cc1`?
FEN1 inhibitor: -22.5%

Results for CSCCC1C(C#N)=C(N)Oc2n[nH]c(-c3cccs3)c21 (stereo not drawn) ?
APEX1 inh: -6.0%; PI5P4K alpha inh: -64.6*; BLM helicase inh: -6.4%; GCN5L2 inh: -5.0%; FEN1 inhibitor: 0.6%; RECQ1 helicase: inactive

What do the screens show for `O=[N+]([O-])c1cccc2[nH]cnc12`?
FEN1 inhibitor: -19.7%

Results for Cc1ncnc2nc[nH]c12 ?
FEN1 inhibitor: -2.8%

How did Cc1nc2ccccn2c1C(=O)N/N=C/c1ccc([N+](=O)[O-])o1 do in these assays?
APEX1 inh: -8.7%; PI5P4K alpha inh: -55.8*; BLM helicase inh: -14.8%; GCN5L2 inh: -18.6%; FEN1 inhibitor: inconclusive; RECQ1 helicase: inconclusive

How did Cc1ccc(/C=C/C(=O)OCC(=O)c2ccc3c(c2)NC(=O)CO3)o1 do in these assays?
APEX1 inh: -12.9%; PI5P4K alpha inh: -13.9; GCN5L2 inh: -0.5%; FEN1 inhibitor: -16.0%

How did Brc1ccc2c(c1)OCCOCCOc1cc(Br)ccc1OCCOCCOCCO2 do in these assays?
APEX1 inh: -0.2%; PI5P4K alpha inh: 6.5; BLM helicase inh: 15.8µM*; GCN5L2 inh: -7.2%; FEN1 inhibitor: -2.7%; RECQ1 helicase: -10.3%

How did COc1ccccc1N1CCN(CCn2c(=O)c3c(c4ccccc4n3C)n(C)c2=O)CC1 do in these assays?
APEX1 inh: -1.5%; GCN5L2 inh: 1.5%; RECQ1 helicase: -8.5%

Results for O=[N+]([O-])c1cc(CN2CCOCC2)c2cccnc2c1O ?
APEX1 inh: 4.6%; PI5P4K alpha inh: -72.9*; BLM helicase inh: 0.0%; GCN5L2 inh: inconclusive; FEN1 inhibitor: 28.2µM*; RECQ1 helicase: -8.1%

How did O=S(=O)(c1ccc(Cl)cc1)N1CCN(c2nc(-c3ccc(F)cc3)nc3cc(Cl)ccc23)CC1 do in these assays?
FEN1 inhibitor: 10.2%

What do the screens show for `CCOC(=O)CCCNC(=O)N1CCc2nc(-c3ccccc3)c3c(c2C1)CO[C@@H](C)C3`?
APEX1 inh: -2.1%[12.4 µM]; BLM helicase inh: -3.8%[12.4 µM]; RECQ1 helicase: -9.4%[11.5 µM]

High-throughput results: PubChem BioAssay, National Center for Advancing Translational Sciences (NCATS)
